High-throughput results: PubChem BioAssay, The Scripps Research Institute Molecular Screening Center
UHRF1 binding: UHRF1 methylated DNA binding inhibitors, primary screen, counter-screen for MBD2 inhibitor project, biochemical, TR-FRET, human UHRF1, single concentration. E3 ubiquitin-protein ligase UHRF1 (Homo sapiens), Q96T88. AID 687016, 2013. inhibition, % at 4.4 µM. 370,000 tested, 0.75% active. UHRF1 binding to methylated oligo; in the data active = inhibition above about 21%;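 note: UHRF1 SRA domain binding a hemimethylated CpG hairpin DNA probe; 0% = median of test compound wells and 100% = reference inhibitor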
PLCg1 inh: PLC-gamma1 enzyme inhibitors, primary screen, biochemical, fluorescence, purified enzyme; inhibition, % at 12.2 µM; fluorogenic substrate; AID 720700, 2013; 370,000 tested, 0.84% active; 1-phosphatidylinositol 4,5-bisphosphate phosphodiesterase gamma-1 (Homo sapiens), P19174; in the data active = inhibition above about 9.5%
MBD2 DNA inh: inhibitors of MBD2 binding to methylated DNA, primary screen, biochemical, TR-FRET, DNA-binding domain, human. inhibition, % at 4.4 µM. 370,000 tested, 0.31% active. Methyl-CpG-binding domain protein 2 (Homo sapiens), Q9UBB5. MBD2 binding to methylated oligonucleotide. AID 686964, 2013; in the data active = inhibition above about 13%
LEDGF integ inh: blockers of LEDGF/p75-dependent integrase strand transfer – biochemical, TR-FRET, high throughput, primary screen. inhibition, % at 3.7 µM. TR-FRET IN-LEDGF/p75 DNA integration, Eu/Cy5. AID 743269, 2014. 370,000 tested, 0.64% active. HIV-1 integrase (with human LEDGF/p75);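 active = inhibition above the screen-wide mean plus 3 SD, cut at about 13% in these data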;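 note: signal is the Cy5 over europium emission ratio at 671 and 618 nm; 0% = plate median of compound wells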
PLC-beta3 inh: human PLC-beta3 inhibitors, primary screen, biochemical, fluorescence. 1-phosphatidylinositol 4,5-bisphosphate phosphodiesterase beta-3 (Homo sapiens), Q01970. Purified PLC-beta3, fluorogenic substrate. inhibition, % at 12.2 µM. 370,000 tested, 0.18% active; in the data active = inhibition above about 11%;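 note: 0% = median of compound wells on plate and 100% = full blocker control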
Numbers without * were called inactive. Most compounds without a hit are left out; they make up all but 2.4% or so of the library.

For Cc1oc(-c2ccc(Cl)cc2)nc1CS(=O)CC(=O)NCCN1CCCC1 (stereo not drawn) the results were UHRF1 binding 0, PLCg1 inh -4, MBD2 DNA inh 3, LEDGF integ inh -3 and PLC-beta3 inh -6.
For O=C(NC(c1ccc(-c2ccccc2)cc1)c1cnccn1)C1CCN(Cc2ccc(Cl)c(Cl)c2)CC1 (stereo not drawn) the results were UHRF1 binding -1, PLCg1 inh 5, MBD2 DNA inh 3, LEDGF integ inh -2 and PLC-beta3 inh 2.
`Cc1oc2cc([N+](=O)[O-])c(O)c([N+](=O)[O-])c2c1C(=O)c1ccc(Cl)cc1` gave UHRF1 binding -6, PLCg1 inh 10*, MBD2 DNA inh -10, LEDGF integ inh 10 and PLC-beta3 inh 11*.
Screening CCC(=O)N(Cc1cc(=O)[nH]c2ccccc12)c1ccccc1C returned UHRF1 binding 38*, PLCg1 inh 1, MBD2 DNA inh 2, LEDGF integ inh 0 and PLC-beta3 inh -9.
For Cc1ccc(NC(=O)CN2C(=O)S/C(=C/c3ccc(-c4cccc(C(=O)O)c4)o3)C2=O)cc1 the results were UHRF1 binding 23*, PLCg1 inh -8, MBD2 DNA inh 8, LEDGF integ inh 5 and PLC-beta3 inh -19.
For COc1ccc2c(CC(=O)OCC(=O)Nc3sc4c(c3C#N)CCC(C)C4)coc2c1 (stereo not drawn) the results were UHRF1 binding 41*, PLCg1 inh -4, MBD2 DNA inh -1, LEDGF integ inh -3 and PLC-beta3 inh 1.
`Oc1c(N=Nc2nn[nH]n2)ccc2ccccc12` gave UHRF1 binding 1, PLCg1 inh -11, MBD2 DNA inh -12, LEDGF integ inh 14* and PLC-beta3 inh -23.
Screening Cc1cnn(C(=S)NCc2ccc(Cl)cc2)c1 returned UHRF1 binding 0, PLCg1 inh 13*, MBD2 DNA inh -2, LEDGF integ inh 0 and PLC-beta3 inh 9.
Screening CNC(=S)NNC(=O)c1ccccc1Br returned UHRF1 binding 21*, PLCg1 inh 3, MBD2 DNA inh -2, LEDGF integ inh 3 and PLC-beta3 inh 6.
CCCc1nc2c(C)cc(Br)cn2c1Cc1ccccc1OC was read as UHRF1 binding 22*, PLCg1 inh -18, MBD2 DNA inh 9, LEDGF integ inh 0 and PLC-beta3 inh -24.
CCc1ccc(S(=O)(=O)N2CCN(Cc3ccco3)CC2)cc1 was read as UHRF1 binding 1, PLCg1 inh 1, MBD2 DNA inh 5, LEDGF integ inh -6 and PLC-beta3 inh -11.
Screening Cc1cccc(Sc2ccc([N+](=O)[O-])cc2[N+](=O)[O-])n1 returned UHRF1 binding 28*, PLCg1 inh 4, MBD2 DNA inh -2, LEDGF integ inh -2 and PLC-beta3 inh 1.
`COc1ccc(CCNC(=O)CCn2cccc2)cc1OC` gave UHRF1 binding 1, PLCg1 inh 1, MBD2 DNA inh -5, LEDGF integ inh -4 and PLC-beta3 inh -1.
For Cc1ccc(S(=O)(=O)N2C[C@H]3N(C(=O)OC(C)C)N(C(=O)OC(C)C)C[C@H](OC(=O)NCc4ccccc4F)[C@@]3(O)C2)cc1 the results were UHRF1 binding 22*, PLCg1 inh 2, MBD2 DNA inh 7, LEDGF integ inh -3 and PLC-beta3 inh 0.
`CC(=O)CC[C@H]1CC[C@]2(CCCN(Cc3nccn3C)C2)O1` gave UHRF1 binding 1, PLCg1 inh 0, MBD2 DNA inh 2, LEDGF integ inh -5 and PLC-beta3 inh -1.
C=CCN1[C@H](C)COc2cc(F)ccc2S1(=O)=O was read as UHRF1 binding -1, PLCg1 inh 0, MBD2 DNA inh -2, LEDGF integ inh 2 and PLC-beta3 inh 2.
`COC(=O)[C@]12C[C@H](CC(=O)N3CCC(c4ccccc4)CC3)C(=O)N(Cc3cccc4ccccc34)C1=C[C@H](C(C)C)O[C@@H]2C1CC1` gave UHRF1 binding 1, PLCg1 inh 1, MBD2 DNA inh 4, LEDGF integ inh -1 and PLC-beta3 inh 4.
Screening CC(C)CN1C(=O)C[C@]2(C(=O)N(C)c3ccc(NS(=O)(=O)C4CC4)cc32)C1c1ccccc1 (stereo partly drawn) returned UHRF1 binding 5, PLCg1 inh 6, MBD2 DNA inh -3, LEDGF integ inh 10 and PLC-beta3 inh 4.
CN(Cc1ccncc1)C(=O)[C@@H]1CCCN1C(=O)[C@@H]1CCCN1 was read as UHRF1 binding 22*, PLCg1 inh 5, MBD2 DNA inh 4, LEDGF integ inh -4 and PLC-beta3 inh 4.
Screening COc1ccc(/C=C2\SC(=S)N(C(Cc3ccccc3)C(=O)O)C2=O)cc1 (stereo not drawn) returned UHRF1 binding -11, PLCg1 inh 4, MBD2 DNA inh -5, LEDGF integ inh 3 and PLC-beta3 inh 5.
Screening Cc1cccc(NC(=S)N=Nc2c(O)[nH]c3ccccc23)c1 returned UHRF1 binding -1, PLCg1 inh 11*, MBD2 DNA inh -4, LEDGF integ inh -11 and PLC-beta3 inh 2.
`CN(C)c1ccc(C=c2c3cc(O)ccc3n3c2cc(-c2ccccc2)[n+]3C)cc1` gave UHRF1 binding 31*, PLCg1 inh -37, MBD2 DNA inh 7, LEDGF integ inh 8 and PLC-beta3 inh -51.
`Oc1cc2c(cc1O)[C@H]1c3ccc(O)c(O)c3OC[C@@]1(O)C2` gave UHRF1 binding 6, PLCg1 inh -2, MBD2 DNA inh 4, LEDGF integ inh 83* and PLC-beta3 inh -6.
`COc1ccc(CN(C)C(C#Cc2ccccc2)Cc2ccccc2)c(OC)c1` (stereo not drawn) gave UHRF1 binding -2, PLCg1 inh 1, MBD2 DNA inh 3, LEDGF integ inh -1 and PLC-beta3 inh -5.
For O=C(NN=Cc1ccc(O)cc1)c1cc(-c2ccc(Cl)cc2)n[nH]1 the results were UHRF1 binding -2, PLCg1 inh -12, MBD2 DNA inh 2, LEDGF integ inh -4 and PLC-beta3 inh -20.
CC(C)(C)OC(=O)NCc1cc2c(cc1/C=C/S(=O)(=O)NCc1ccc(F)cc1)OCO2 was read as UHRF1 binding 1, PLCg1 inh -5, MBD2 DNA inh 0, LEDGF integ inh -4 and PLC-beta3 inh -8.
`NS(=O)(=O)c1ccc(CCNS(=O)(=O)c2ccccc2)cc1` gave UHRF1 binding -1, PLCg1 inh 0, MBD2 DNA inh 0, LEDGF integ inh 0 and PLC-beta3 inh 2.
Screening CCOC(=O)C1=CN(Cc2ccco2)S(=O)(=O)N(C)C1CC (stereo not drawn) returned UHRF1 binding 22*, PLCg1 inh 1, MBD2 DNA inh 2, LEDGF integ inh 6 and PLC-beta3 inh -6.
N=c1n(Cc2ccc(Cl)cc2)c2ccccc2n1CC(O)COc1ccccc1 (stereo not drawn) was read as UHRF1 binding -2, PLCg1 inh 7, MBD2 DNA inh -2, LEDGF integ inh -3 and PLC-beta3 inh 4.
Cc1ccc(NC(=O)C2CCN(S(=O)(=O)c3c(C)noc3/C=C/c3ccco3)CC2)nc1 was read as UHRF1 binding 2, PLCg1 inh 0, MBD2 DNA inh 0, LEDGF integ inh 1 and PLC-beta3 inh -4.
